Measured values taken from the supplement of paper PMC10849652.
Targets with a hit are over-represented here; the source holds about 7,900 in all. About 0.6% of all pairs of compound and target were hits.

Key:
Assay in all cases: log2 fold change, soluble protein after heating vs DMSO (PISA); higher = thermal stabilisation; K562 cells, 10 uM, 30 min; active = over 0.2 and 3.5 SD of the protein, either way, in both replicates (recomputed)
[1] = compound: CS(=O)(=O)c1ccc(-c2cnc(N)c(C(=O)Nc3ccccc3)n2)cc1
Method in brief: (§1)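 Thermal stability values are relative to control samples and come from duplicates. They are expressed as log2 fold changes. For measurement, K562 cells (2×10^6 cells/mL) received 10 μM compound for 30 min, and aliquots were heated for 3 min over 48°C-58°C, pooled, and extracted at 4°C in PBS with 0.5% NP-40. Soluble protein, the supernatant after 21,000xg for 90 min, was quantified by TMTpro 16plex LC-MS/MS with equalised channel sums.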

crizotinib = compound: C[C@@H](Oc1cc(-c2cnn(C3CCNCC3)c2)cnc1N)c1c(Cl)ccc(F)c1Cl [crizotinib]
Method in brief: as §1

[2] = compound: C[C@@H]1COCCN1C2=NC(=NC(=C2)C3(CC3)S(=O)(=O)C)C4=C5C=CNC5=CC=C4
Method in brief: as §1

[3] = compound: C[C@H](C1=CC=C(C=C1)C(=O)NC2=C3C=CNC3=NC=C2)N
Method in brief: as §1

duvelisib = compound: C[C@H](Nc1ncnc2nc[nH]c12)c1cc2cccc(Cl)c2c(=O)n1-c1ccccc1 [duvelisib]
Method in brief: as §1

gandotinib = compound: Cc1cc(Nc2cc(CN3CCOCC3)c3nc(C)c(Cc4ccc(Cl)cc4F)n3n2)n[nH]1 [gandotinib]
Method in brief: as §1

tozasertib = compound: Cc1cc(Nc2cc(N3CCN(C)CC3)nc(Sc3ccc(NC(=O)C4CC4)cc3)n2)n[nH]1 [tozasertib]
Method in brief: as §1

[4] = compound: Cc1cc(SCc2sc(-c3ccc(C(F)(F)F)cc3)nc2C)ccc1OCC(=O)O
Method in brief: as §1

doramapimod = compound: Cc1ccc(-n2nc(C(C)(C)C)cc2NC(=O)Nc2ccc(OCCN3CCOCC3)c3ccccc23)cc1 [doramapimod]
Method in brief: as §1

ispinesib = compound: Cc1ccc(C(=O)N(CCCN)[C@@H](c2nc3cc(Cl)ccc3c(=O)n2Cc2ccccc2)C(C)C)cc1 [ispinesib]
Method in brief: as §1

Measured: log2 fold change

MRPS10 (UniProt P82664)
inactive: [1] 0.028 | crizotinib 0.005 | [2] -0.033 | [3] 0.08 | duvelisib -0.005 | gandotinib 0.019 | tozasertib 0.002 | [4] 0.002 | doramapimod 0.029
active: ispinesib -0.265

NOLC1 isoform 2 (UniProt Q14978)
inactive: [1] -0.019 | crizotinib -0.135 | [2] 0.141 | [3] -0.154 | duvelisib -0.043 | gandotinib -0.023 | tozasertib -0.032 | [4] -0.038 | doramapimod 0.047 | ispinesib 0.179

NUP98 (UniProt P52948)
Chain of UniProt P52948 (P52948 whole entry, looked up): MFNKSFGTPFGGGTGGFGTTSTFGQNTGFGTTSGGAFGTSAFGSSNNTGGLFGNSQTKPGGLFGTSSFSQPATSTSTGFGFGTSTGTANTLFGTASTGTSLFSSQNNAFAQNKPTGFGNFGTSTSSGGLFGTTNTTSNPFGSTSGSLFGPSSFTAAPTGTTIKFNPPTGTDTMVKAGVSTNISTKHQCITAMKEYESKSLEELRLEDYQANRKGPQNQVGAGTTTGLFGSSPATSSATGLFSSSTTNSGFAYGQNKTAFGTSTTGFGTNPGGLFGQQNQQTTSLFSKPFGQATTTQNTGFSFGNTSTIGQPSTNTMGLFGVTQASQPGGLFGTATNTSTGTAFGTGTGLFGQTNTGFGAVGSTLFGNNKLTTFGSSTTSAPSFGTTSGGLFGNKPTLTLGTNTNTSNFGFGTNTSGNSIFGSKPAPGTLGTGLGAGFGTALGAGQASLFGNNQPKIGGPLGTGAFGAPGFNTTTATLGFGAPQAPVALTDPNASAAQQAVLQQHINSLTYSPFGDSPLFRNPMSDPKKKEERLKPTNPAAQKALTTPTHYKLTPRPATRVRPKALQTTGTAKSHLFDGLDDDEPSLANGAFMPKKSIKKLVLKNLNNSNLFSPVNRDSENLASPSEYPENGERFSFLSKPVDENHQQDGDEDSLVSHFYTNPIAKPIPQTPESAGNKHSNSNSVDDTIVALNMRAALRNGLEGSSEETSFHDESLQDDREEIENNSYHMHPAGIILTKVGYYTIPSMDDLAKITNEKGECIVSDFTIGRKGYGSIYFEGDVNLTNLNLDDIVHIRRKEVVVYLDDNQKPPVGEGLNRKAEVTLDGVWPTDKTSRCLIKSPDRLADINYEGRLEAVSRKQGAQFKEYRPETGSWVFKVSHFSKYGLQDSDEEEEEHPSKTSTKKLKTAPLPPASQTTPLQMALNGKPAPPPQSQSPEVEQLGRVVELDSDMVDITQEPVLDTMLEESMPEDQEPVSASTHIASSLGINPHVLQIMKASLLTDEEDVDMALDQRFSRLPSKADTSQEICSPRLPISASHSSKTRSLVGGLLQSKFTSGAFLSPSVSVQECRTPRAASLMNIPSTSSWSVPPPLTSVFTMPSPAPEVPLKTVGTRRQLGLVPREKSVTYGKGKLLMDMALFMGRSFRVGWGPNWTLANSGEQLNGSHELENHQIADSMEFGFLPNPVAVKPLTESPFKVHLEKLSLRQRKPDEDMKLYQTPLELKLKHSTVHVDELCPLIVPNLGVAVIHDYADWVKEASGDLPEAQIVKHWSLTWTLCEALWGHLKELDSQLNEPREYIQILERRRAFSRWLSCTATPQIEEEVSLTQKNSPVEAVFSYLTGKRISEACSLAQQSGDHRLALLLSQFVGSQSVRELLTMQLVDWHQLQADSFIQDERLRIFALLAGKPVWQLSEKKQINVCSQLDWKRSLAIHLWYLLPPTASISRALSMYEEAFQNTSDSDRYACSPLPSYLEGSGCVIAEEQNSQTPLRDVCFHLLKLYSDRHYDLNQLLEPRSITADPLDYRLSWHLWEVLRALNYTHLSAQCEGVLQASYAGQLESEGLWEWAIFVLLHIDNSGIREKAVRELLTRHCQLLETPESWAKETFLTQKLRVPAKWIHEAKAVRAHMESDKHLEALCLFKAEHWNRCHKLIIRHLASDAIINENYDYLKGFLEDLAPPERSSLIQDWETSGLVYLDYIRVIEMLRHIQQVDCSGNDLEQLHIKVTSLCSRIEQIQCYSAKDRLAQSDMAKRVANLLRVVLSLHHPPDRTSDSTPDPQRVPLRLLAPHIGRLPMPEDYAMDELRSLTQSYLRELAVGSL
inactive: [1] 0.031 | crizotinib -0.02 | [2] 0.007 | [3] -0.009 | duvelisib 0.007 | gandotinib -0.044 | tozasertib 0.04 | [4] 0.1 | doramapimod 0.022 | ispinesib 0.001

NEDD4L (UniProt Q96PU5)
inactive: [1] 0.015 | crizotinib -0.005 | [2] -0.071 | [3] -0.105 | duvelisib 0 | gandotinib 0.015 | tozasertib 0.088 | [4] 0.083 | doramapimod 0.026 | ispinesib -0.037

NMT2 (UniProt O60551)
inactive: [1] 0.043 | crizotinib -0.187 | [2] 0.059 | [3] 0.018 | duvelisib 0.038 | gandotinib 0.013 | tozasertib 0.042 | [4] 0.023 | doramapimod -0.013 | ispinesib -0.167

NA, A0A096LPI6
inactive: [1] -0.014 | crizotinib 0.079 | [2] 0.03 | [3] -0.015 | duvelisib 0.018 | gandotinib 0.04 | tozasertib -0.034 | [4] -0.051 | doramapimod -0.038 | ispinesib 0.047

OXSR1 (UniProt O95747)
inactive: [1] 0.031 | crizotinib -0.127 | [2] 0.021 | [3] 0.011 | duvelisib 0.037 | gandotinib -0.096 | tozasertib -0.013 | [4] 0.095 | doramapimod 0.011 | ispinesib -0.055

NDUFB10 (UniProt O96000)
inactive: [1] 0.024 | crizotinib -0.025 | [2] 0.012 | [3] 0.027 | duvelisib 0.023 | gandotinib -0.029 | tozasertib -0.002 | [4] 0.024 | doramapimod 0.003 | ispinesib -0.073

OTUD6B (UniProt Q8N6M0)
inactive: [1] 0.013 | crizotinib -0.146 | [2] 0.024 | [3] 0 | duvelisib -0.02 | gandotinib -0.086 | tozasertib 0.055 | [4] 0.122 | doramapimod 0.009 | ispinesib -0.165

NDUFAF6 (UniProt Q330K2)
inactive: [1] -0.052 | crizotinib -0.197 | [2] 0.182 | [3] -0.025 | duvelisib 0.144 | gandotinib -0.167 | tozasertib -0.051 | [4] 0.027 | doramapimod -0.065 | ispinesib -0.273

MTFR1L (UniProt Q9H019)
Chain of UniProt Q9H019 (Q9H019 whole entry, looked up): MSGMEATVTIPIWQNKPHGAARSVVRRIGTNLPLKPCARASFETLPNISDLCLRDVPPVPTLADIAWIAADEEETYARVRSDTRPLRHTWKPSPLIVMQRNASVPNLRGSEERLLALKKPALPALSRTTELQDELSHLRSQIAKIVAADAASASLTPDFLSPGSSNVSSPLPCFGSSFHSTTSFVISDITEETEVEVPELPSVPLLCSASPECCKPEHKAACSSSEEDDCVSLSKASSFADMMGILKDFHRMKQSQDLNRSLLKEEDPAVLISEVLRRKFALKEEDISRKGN
inactive: [1] 0.059 | crizotinib -0.162 | [2] -0.088 | [3] 0.153 | duvelisib -0.146 | gandotinib -0.123 | tozasertib -0.084 | [4] 0.039 | doramapimod 0.042 | ispinesib -0.329

MORF4L2 (UniProt Q15014)
inactive: [1] -0.085 | crizotinib 0.013 | [3] 0.053 | duvelisib -0.201 | gandotinib 0.085 | tozasertib -0.007 | [4] -0.012 | doramapimod 0.035 | ispinesib 0.011
active: [2] -0.275

NUMB (UniProt P49757)
inactive: [1] 0.056 | crizotinib -0.189 | [2] 0.07 | [3] -0.068 | duvelisib -0.05 | gandotinib -0.06 | tozasertib -0.082 | [4] 0.006 | doramapimod -0.012 | ispinesib -0.073

PAK1 isoform 2 (UniProt Q13153)
inactive: [1] 0.009 | crizotinib 0.054 | [2] 0.063 | duvelisib 0.09 | gandotinib -0.098 | tozasertib -0.076 | [4] 0.056 | doramapimod -0.155 | ispinesib 0.084
active: [3] -0.308

NCAPG (UniProt Q9BPX3)
inactive: [1] 0.029 | crizotinib -0.031 | [2] 0.034 | [3] 0.034 | duvelisib 0.073 | gandotinib -0.144 | tozasertib 0.115 | [4] 0.071 | doramapimod -0.077 | ispinesib -0.01

NGLY1 (UniProt Q96IV0)
inactive: [1] 0.017 | crizotinib -0.079 | [2] -0.01 | [3] 0.093 | duvelisib 0.028 | gandotinib -0.043 | tozasertib 0.048 | [4] 0.032 | doramapimod 0.001 | ispinesib -0.059

MXRA7 (UniProt P84157)
inactive: [1] 0.043 | crizotinib -0.012 | [2] 0.051 | [3] -0.138 | duvelisib -0.069 | gandotinib -0.122 | tozasertib 0.005 | [4] 0.047 | doramapimod 0.035 | ispinesib 0.103

OGFR (UniProt Q9NZT2)
inactive: [1] 0.074 | crizotinib -0.067 | [2] 0.034 | [3] 0.19 | duvelisib -0.016 | gandotinib -0.058 | tozasertib 0.021 | [4] 0.133 | doramapimod 0.082 | ispinesib -0.068

NMD3 (UniProt Q96D46)
inactive: [1] 0.094 | crizotinib 0.003 | [2] 0.122 | [3] -0.179 | duvelisib 0.064 | gandotinib 0.007 | tozasertib -0.007 | [4] 0.03 | doramapimod -0.013 | ispinesib 0.139

NDUFA7 (UniProt O95182)
Chain of UniProt O95182 (O95182 whole entry, looked up): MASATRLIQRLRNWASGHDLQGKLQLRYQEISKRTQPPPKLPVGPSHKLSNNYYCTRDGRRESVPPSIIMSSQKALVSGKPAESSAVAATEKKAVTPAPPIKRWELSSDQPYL
inactive: [1] -0.004 | crizotinib -0.103 | [2] 0.02 | [3] 0.039 | duvelisib 0.012 | gandotinib -0.12 | tozasertib -0.101 | [4] 0.07 | doramapimod -0.041 | ispinesib -0.118

NFATC2 (UniProt Q13469)
inactive: [1] 0 | crizotinib -0.154 | [2] -0.175 | [3] 0 | duvelisib 0.003 | gandotinib 0.048 | tozasertib 0.02 | [4] 0.024 | doramapimod 0.027 | ispinesib -0.18

NCAPH (UniProt Q15003)
inactive: [1] 0.049 | crizotinib 0.013 | [2] -0.017 | [3] 0.072 | duvelisib 0.024 | gandotinib -0.11 | tozasertib 0.102 | [4] 0.081 | doramapimod 0.006 | ispinesib -0.064

MON2 isoform 5 (UniProt Q7Z3U7)
Chain of UniProt Q7Z3U7 (Q7Z3U7 whole entry, looked up): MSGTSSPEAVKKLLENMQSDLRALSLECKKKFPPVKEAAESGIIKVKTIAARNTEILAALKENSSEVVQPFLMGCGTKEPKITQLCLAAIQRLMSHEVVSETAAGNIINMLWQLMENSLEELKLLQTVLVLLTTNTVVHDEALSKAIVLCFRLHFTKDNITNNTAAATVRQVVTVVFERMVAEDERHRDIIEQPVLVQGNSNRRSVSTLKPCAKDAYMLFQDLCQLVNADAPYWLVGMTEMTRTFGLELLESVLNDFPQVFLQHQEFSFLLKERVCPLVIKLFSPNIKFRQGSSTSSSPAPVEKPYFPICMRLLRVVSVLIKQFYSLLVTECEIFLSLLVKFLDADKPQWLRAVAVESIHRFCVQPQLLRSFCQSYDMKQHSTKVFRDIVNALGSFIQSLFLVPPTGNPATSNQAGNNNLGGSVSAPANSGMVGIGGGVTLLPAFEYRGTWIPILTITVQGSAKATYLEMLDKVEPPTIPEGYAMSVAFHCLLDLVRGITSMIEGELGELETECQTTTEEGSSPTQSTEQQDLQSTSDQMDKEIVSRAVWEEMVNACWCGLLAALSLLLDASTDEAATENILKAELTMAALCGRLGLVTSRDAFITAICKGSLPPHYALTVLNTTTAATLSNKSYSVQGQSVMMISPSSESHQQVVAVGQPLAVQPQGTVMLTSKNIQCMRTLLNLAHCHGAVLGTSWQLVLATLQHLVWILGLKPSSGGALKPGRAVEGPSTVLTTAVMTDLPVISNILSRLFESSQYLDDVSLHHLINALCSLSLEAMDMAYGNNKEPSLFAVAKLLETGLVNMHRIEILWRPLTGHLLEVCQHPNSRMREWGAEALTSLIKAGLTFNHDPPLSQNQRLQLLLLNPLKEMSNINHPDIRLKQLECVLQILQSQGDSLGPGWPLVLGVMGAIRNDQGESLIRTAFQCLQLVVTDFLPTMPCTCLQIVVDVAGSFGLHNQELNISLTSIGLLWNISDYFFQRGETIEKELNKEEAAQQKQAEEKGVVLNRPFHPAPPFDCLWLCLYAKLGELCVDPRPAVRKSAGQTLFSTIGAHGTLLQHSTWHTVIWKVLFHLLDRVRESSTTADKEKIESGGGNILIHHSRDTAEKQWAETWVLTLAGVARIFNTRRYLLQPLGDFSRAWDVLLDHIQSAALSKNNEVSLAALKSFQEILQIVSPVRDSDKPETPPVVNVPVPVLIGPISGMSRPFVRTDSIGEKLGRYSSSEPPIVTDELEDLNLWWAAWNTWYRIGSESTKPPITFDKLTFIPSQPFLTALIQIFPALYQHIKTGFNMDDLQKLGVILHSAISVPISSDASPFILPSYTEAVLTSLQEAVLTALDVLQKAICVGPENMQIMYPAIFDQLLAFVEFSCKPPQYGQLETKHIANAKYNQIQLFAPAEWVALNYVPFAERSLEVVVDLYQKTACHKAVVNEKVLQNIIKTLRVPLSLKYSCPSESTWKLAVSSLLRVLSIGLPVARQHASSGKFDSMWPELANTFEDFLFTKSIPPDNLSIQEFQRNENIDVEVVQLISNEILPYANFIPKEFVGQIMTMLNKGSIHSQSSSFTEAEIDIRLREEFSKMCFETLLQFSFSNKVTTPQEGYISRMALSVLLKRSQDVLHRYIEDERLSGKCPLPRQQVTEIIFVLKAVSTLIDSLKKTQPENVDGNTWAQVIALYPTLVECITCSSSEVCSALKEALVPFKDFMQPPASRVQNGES
inactive: [1] 0.044 | crizotinib -0.065 | [2] 0.081 | [3] 0.033 | duvelisib 0.173 | gandotinib -0.105 | tozasertib 0.011 | [4] 0.171 | doramapimod 0.077 | ispinesib -0.055

MYH11 isoform 2 (UniProt P35749)
inactive: [1] -0.026 | crizotinib -0.025 | [2] 0.01 | [3] -0.078 | duvelisib 0 | gandotinib 0.014 | tozasertib -0.032 | [4] 0.009 | doramapimod 0.057 | ispinesib -0.012

MRPS9 (UniProt P82933)
active: ispinesib -0.344
inactive: [1] -0.001 | crizotinib 0.011 | [2] 0.036 | [3] 0.202 | duvelisib -0.023 | gandotinib -0.054 | tozasertib -0.055 | [4] 0.086 | doramapimod 0.031

NFYC (UniProt Q13952)
inactive: [1] 0.022 | crizotinib 0.013 | [2] 0.054 | [3] 0.005 | duvelisib 0.086 | gandotinib 0.002 | tozasertib 0.022 | [4] 0.027 | doramapimod 0.001 | ispinesib 0.089

MTHFS (UniProt P49914)
Chain of UniProt P49914 (P49914 whole entry, looked up): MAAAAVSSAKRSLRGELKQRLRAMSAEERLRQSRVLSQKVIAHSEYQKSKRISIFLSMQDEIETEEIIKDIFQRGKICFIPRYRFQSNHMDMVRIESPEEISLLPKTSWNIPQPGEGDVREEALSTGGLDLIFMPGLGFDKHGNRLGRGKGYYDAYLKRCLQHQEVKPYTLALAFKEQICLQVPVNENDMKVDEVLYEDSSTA
inactive: [1] 0.103 | crizotinib -0.026 | [2] 0.117 | [3] -0.098 | duvelisib -0.023 | gandotinib -0.021 | tozasertib 0 | [4] 0.037 | doramapimod 0.013 | ispinesib 0.046

ORC3 isoform 2 (UniProt Q9UBD5)
Chain of UniProt Q9UBD5 (Q9UBD5 whole entry, looked up): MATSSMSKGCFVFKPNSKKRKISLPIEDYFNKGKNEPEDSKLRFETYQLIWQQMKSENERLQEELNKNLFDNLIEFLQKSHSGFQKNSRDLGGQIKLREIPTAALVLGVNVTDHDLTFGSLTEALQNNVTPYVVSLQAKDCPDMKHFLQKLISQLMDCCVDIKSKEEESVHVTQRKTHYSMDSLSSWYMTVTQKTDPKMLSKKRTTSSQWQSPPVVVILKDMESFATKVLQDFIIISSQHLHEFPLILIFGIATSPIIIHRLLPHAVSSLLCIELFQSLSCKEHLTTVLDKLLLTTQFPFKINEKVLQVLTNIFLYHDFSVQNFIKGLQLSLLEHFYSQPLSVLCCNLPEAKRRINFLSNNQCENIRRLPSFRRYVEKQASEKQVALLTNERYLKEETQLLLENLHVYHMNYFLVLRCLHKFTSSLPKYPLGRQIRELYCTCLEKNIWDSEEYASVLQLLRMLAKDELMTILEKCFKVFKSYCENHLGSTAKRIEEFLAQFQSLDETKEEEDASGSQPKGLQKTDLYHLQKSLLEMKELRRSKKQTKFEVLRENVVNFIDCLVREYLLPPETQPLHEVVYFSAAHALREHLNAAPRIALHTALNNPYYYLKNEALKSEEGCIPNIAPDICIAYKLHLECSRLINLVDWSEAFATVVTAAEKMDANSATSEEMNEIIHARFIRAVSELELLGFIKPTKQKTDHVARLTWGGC
active: crizotinib -0.434
inactive: [1] -0.054 | [2] 0.015 | [3] -0.005 | duvelisib -0.03 | gandotinib -0.044 | tozasertib 0.062 | [4] 0.177 | doramapimod 0.016 | ispinesib -0.17

NDUFA6 (UniProt P56556)
Chain of UniProt P56556 (P56556 whole entry, looked up): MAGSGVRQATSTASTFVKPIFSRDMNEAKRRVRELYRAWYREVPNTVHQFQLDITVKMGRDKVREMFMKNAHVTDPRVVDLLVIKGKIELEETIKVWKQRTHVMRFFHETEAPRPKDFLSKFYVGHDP
inactive: [1] 0.012 | crizotinib -0.044 | [2] 0.172 | [3] -0.078 | duvelisib 0.017 | gandotinib -0.22 | tozasertib -0.009 | [4] 0.098 | doramapimod -0.004 | ispinesib 0

NBN (UniProt O60934)
inactive: [1] 0.02 | crizotinib 0.009 | [2] 0.038 | [3] -0.063 | duvelisib 0.105 | gandotinib -0.069 | tozasertib 0.028 | [4] 0.116 | doramapimod -0.004 | ispinesib 0.008

OSBPL8 (UniProt Q9BZF1)
inactive: [1] 0.019 | crizotinib -0.179 | [2] -0.043 | [3] 0.219 | duvelisib -0.207 | gandotinib -0.105 | tozasertib 0.089 | [4] 0.103 | doramapimod 0.078 | ispinesib -0.433
